Calls of active or inactive are those of the source. Unless noted, no rule for the calls is given here.
How the values were obtained:
[1] = system: Wnt5a (protein binding on small-molecule microarray); assay: Wnt5a binders on small-molecule microarray, primary screen, biophysical, 635/667 nm fluorescence (AID 1142); settings: 635 nm fluorescence, higher = more signal;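 also: fluorescence read at 667 nm with signal to noise per printed feature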
[2] = cell viability in Huh7 cells, primary screen, cytotoxicity control for HCV replication inhibitor project, CellTiter-Glo luminescence, basal, 48 h (AID 1143); settings: Huh7 HCV replicon, higher = more signal, called active from +8 up or from −8 down;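 also: Huh7 hepatoma cells carrying a hepatitis C replication reporter with no stimulus; test concentration not given here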
[3] = P. aeruginosa biofilm formation inhibitors, primary screen, PAO1 strain, BacTiter-Glo luminescence, LB-PBS (AID 1144); settings: 12 h, higher = more signal
[4] = CREB reporter modulators without forskolin, primary screen, cell-based, PC12, CRE-LacZ reporter, unstimulated (AID 1145); settings: no forskolin, luminescence, 4.5 h, higher = more signal, called active from +8 up or from −8 down
[5] = CREB reporter modulators under forskolin, primary screen, cell-based, PC12, CRE-LacZ reporter, forskolin-stimulated (AID 1146); settings: luminescence, 4.5 h, higher = more signal, called active from +8 up or from −8 down;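 also: PC12 cells with 6xCRE LacZ reporter stimulated by forskolin 10 µM; beta-galactosidase reporter signal reflecting CREB driven transcription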
[6] = molecular target: Streptavidin (Streptomyces avidinii) (UniProt P22629); assay: streptavidin binders on small-molecule microarray, primary screen, artefact control for SMM compound annotation, biophysical, 635/667 nm fluorescence (AID 1147); settings: streptavidin binding, higher = more signal;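 also: signal reflects streptavidin binding to arrayed compounds as a control protein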
[7] = small-molecule binders of probe aInhba, primary screen, biochemical, small-molecule microarray, 635/667 nm fluorescence (AID 1148); settings: higher = more signal;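 also: score merges 667nm spot fluorescence with signal-to-noise for antibody binding to printed compounds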
Torsin-1A (Homo sapiens) [8] = molecular target: Torsin-1A (Homo sapiens) (UniProt O14656); assay: torsin A binders from cell lysate, primary screen, small-molecule microarray, wild-type, 635/667 nm (AID 1149); settings: COS7 hTOR1A-WT lysate, 635 nm fluorescence, higher = more signal
Torsin-1A (Homo sapiens) [9] = molecular target: Torsin-1A (Homo sapiens) (UniProt O14656); assay: small-molecule binders of mutant TOR1A in lysate, primary screen, cell lysate, small-molecule microarray, COS7 lysate, 635/667 nm fluorescence (AID 1150); settings: COS7 hTOR1A mutant lysate, 635 nm fluorescence, higher = more signal;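 also: score pools 667 nm emission and signal to noise measuring lysate protein binding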
[10] = system: Sonic hedgehog protein (Shh); assay: small-molecule binders of Shh protein, primary screen, biochemical, small-molecule microarray, 635/667 nm fluorescence (AID 1151); settings: small-molecule microarray binding, 635 nm fluorescence; higher = more signal;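 also: Shh protein binding to compounds spotted on small-molecule microarray slides; score combines spot fluorescence intensity with signal-to-noise across triplicate slides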
[11] = E. coli DRC41 culture turbidity changes, primary screen, E. coli filamentation inducer project, strain DRC41, OD650, 48 h (AID 1152);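 also: E. coli MC1000 strain DRC41 lacking acrAB efflux pump and sulA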; settings: E. coli DRC41 (acrAB sulA), higher = more signal, called active from +8 up or from −8 down
[12] = small-molecule binders of probe aLefty1, primary screen, biochemical, small-molecule microarray, 635/667 nm fluorescence (AID 1153); settings: higher = more signal;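 also: score merges spot fluorescence with signal-to-noise ratio from the scanned slide images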
[13] = PSAC antagonists in infected red cells, primary screen, cell-based, P. falciparum Indochina, OD700, 1 h (AID 1154); settings: P. falciparum Indochina infected RBC osmotic lysis, higher = more signal, called active from +8 up or from −8 down
[14] = PSAC antagonists in infected red cells, primary screen, cell-based, P. falciparum Indochina, OD700, 2 h (AID 1155);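 also: lysis reports solute entry through the parasite surface anion channel PSAC; channel blockers reduce lysis of infected cells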; settings: P. falciparum Indochina infected erythrocytes, osmotic lysis OD700; higher = more signal, called active from +8 up or from −8 down
[15] = osmotic lysis modulators in infected erythrocytes, primary screen, PSAC antagonist project, cell-based, P. falciparum Indochina, OD700, 3 h (AID 1156); settings: higher = more signal, called active from +8 up or from −8 down
[16] = PSAC antagonists in infected red cells, primary screen, cell-based, P. falciparum Indochina, OD700, 18 h (AID 1157); settings: P. falciparum Indochina infected erythrocytes, osmotic lysis OD700, 18 h; higher = more signal, called active from +8 up or from −8 down
[17] = modulators of S6 phosphorylation in cells, primary screen, cell-based, A549, cytoblot, luminescence, serum-stimulated (AID 1158); settings: A549 phospho-S6 cytoblot, 5 h, higher = more signal;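 also: serum-stimulated A549 lung adenocarcinoma cells; signal is phosphorylated S6 detected by cytoblot immunostaining with HRP secondary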
[18] = molecular target: NADPH oxidase 2 (Homo sapiens) (UniProt P04839); assay: NOX2-dependent H2O2 signal modulators, primary screen, NOX inhibitor project, cell-based, HEK293-NOX2, PMA-stimulated, Amplex Red fluorescence (AID 1159); settings: 45 min, higher = more signal, called active from +8 up or from −8 down; also: test concentration not given here
[19] = molecular target: NADPH oxidase 4 (Homo sapiens) (UniProt Q9NPH5); assay: NOX4-dependent H2O2 signal modulators, primary screen, NOX inhibitor project, cell-based, HEK293-NOX4, tetracycline-induced, Amplex Red fluorescence (AID 1160); settings: 45 min, higher = more signal, called active from +8 up or from −8 down
[20] = molecular target: NADPH oxidase 5 (Homo sapiens) (UniProt Q96PH1); assay: NOX5-dependent H2O2 signal modulators, primary screen, NOX inhibitor project, cell-based, HEK293-NOX5, Amplex Red fluorescence (AID 1161); settings: HEK293-NOX5, ionomycin, 45 min, higher = more signal
Chain of NADPH oxidase 5 (Homo sapiens) (Q96PH1 whole entry, looked up): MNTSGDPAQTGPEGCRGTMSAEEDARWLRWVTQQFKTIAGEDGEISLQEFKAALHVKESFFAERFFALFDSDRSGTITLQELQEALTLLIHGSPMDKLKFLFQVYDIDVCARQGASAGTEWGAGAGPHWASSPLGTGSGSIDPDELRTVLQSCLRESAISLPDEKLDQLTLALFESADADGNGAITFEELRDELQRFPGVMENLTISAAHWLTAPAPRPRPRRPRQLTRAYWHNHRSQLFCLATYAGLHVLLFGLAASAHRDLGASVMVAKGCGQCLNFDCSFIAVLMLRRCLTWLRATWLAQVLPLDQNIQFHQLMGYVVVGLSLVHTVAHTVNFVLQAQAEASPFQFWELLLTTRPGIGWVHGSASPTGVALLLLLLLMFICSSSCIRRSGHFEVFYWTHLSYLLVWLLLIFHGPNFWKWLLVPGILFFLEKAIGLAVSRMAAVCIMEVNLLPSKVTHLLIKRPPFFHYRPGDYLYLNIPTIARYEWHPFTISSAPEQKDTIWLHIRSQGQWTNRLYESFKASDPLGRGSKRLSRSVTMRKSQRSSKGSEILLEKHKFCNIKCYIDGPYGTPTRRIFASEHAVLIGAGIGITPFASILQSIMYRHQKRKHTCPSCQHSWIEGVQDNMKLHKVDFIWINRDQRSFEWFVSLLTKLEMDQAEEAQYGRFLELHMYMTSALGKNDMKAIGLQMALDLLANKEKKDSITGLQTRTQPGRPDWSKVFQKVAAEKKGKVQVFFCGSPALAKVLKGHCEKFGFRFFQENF

Chain of NADPH oxidase 2 (Homo sapiens) (P04839 whole entry, looked up): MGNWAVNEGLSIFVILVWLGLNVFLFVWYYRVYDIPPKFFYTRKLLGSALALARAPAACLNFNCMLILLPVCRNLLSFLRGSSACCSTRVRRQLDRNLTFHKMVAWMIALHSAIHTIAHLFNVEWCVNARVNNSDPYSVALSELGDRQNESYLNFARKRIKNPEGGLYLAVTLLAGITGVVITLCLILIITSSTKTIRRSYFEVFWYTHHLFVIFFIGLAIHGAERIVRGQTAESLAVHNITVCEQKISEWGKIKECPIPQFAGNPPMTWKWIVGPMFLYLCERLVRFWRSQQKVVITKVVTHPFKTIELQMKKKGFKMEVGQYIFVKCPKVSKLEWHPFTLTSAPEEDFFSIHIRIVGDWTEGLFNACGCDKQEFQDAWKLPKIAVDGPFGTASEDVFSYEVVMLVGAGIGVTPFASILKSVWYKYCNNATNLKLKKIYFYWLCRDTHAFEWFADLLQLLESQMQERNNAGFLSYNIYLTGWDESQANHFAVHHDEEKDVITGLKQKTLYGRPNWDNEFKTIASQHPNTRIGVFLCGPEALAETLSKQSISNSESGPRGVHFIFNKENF
Chain of NADPH oxidase 4 (Homo sapiens) (Q9NPH5 whole entry, looked up): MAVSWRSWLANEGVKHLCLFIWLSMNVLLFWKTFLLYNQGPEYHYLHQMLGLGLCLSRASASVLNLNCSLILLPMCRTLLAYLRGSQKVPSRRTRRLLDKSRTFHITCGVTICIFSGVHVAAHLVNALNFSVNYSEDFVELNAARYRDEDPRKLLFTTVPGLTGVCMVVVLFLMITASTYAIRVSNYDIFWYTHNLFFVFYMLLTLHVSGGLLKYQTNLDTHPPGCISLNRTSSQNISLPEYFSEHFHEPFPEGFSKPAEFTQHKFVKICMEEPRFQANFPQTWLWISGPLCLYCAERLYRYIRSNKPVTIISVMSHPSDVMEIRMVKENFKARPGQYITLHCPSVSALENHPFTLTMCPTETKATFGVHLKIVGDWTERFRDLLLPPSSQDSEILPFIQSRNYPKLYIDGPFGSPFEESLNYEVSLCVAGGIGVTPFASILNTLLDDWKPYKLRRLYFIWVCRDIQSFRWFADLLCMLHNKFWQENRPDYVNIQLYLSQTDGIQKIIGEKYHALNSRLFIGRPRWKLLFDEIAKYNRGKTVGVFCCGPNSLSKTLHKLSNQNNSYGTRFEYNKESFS
Chain of Torsin-1A (Homo sapiens) (O14656 whole entry, looked up): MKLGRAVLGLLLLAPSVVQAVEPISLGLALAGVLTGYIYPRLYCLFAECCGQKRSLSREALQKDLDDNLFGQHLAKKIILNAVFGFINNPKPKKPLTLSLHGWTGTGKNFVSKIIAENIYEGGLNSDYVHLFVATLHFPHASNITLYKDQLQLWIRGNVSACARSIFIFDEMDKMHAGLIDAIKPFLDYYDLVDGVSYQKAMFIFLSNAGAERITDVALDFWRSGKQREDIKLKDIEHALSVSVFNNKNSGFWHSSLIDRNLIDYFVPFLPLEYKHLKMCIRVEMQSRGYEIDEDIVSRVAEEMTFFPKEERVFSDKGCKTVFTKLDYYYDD
Chain of Streptavidin (Streptomyces avidinii) (P22629 whole entry, looked up): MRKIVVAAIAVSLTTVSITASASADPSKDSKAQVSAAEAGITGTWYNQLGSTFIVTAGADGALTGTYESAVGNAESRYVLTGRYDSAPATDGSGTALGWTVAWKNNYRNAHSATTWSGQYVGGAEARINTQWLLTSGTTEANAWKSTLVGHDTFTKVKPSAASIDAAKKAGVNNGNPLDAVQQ

| SMILES | composite z-score [1] | z-score [2] | z-score [3] | z-score [4] | z-score [5] | composite z-score [6] | composite z-score [7] | composite z-score (Torsin-1A (Homo sapiens) [8]) | composite z-score (Torsin-1A (Homo sapiens) [9]) | composite z-score [10] | z-score [11] | composite z-score [12] | z-score [13] | z-score [14] | z-score [15] | z-score [16] | z-score [17] | z-score [18] | z-score [19] | z-score [20] |
| --- | --- | --- | --- | --- | --- | --- | --- | --- | --- | --- | --- | --- | --- | --- | --- | --- | --- | --- | --- | --- |
| C#CCCCON=C1[C@H]2CCn3c(=O)n(Cc4cc5c(cc4Cl)OCO5)c(=O)n3[C@H]2[C@H](O)[C@@H]2O[C@H]12 | 0.272 | 0.256 (inactive) | -0.55 (inactive) | -0.207 (inactive) | 0.959 (inactive) | 0.23 | -0.0375 | 0.0703 | 0.248 | 1.08 | -0.248 (inactive) | -0.101 | 0.649 (inactive) | 0.581 (inactive) | 0.579 (inactive) | 0.035 (inactive) | -0.345 | -0.331 (inactive) | 0.367 (inactive) | -0.275 |
| CCOC(=O)[C@H](CC(C)C)NC(=O)CCC1CC(OC(=O)NCCc2ccc(F)cc2)CC2(CCCC(COC(=O)NCc3cccc(C(F)(F)F)c3)O2)O1 (stereo not given in full) | 0.0465 | 0.215 (inactive) | 0.074 (inactive) | -0.437 (inactive) | 0.257 (inactive) | 0.0808 | -0.0762 | 0.0857 | 0.147 | 0.909 | 0.265 (inactive) | 0.0437 | 6.76 (inactive) | 0.968 (inactive) | 0.0716 (inactive) | 0.127 (inactive) | -0.276 | 0.61 (inactive) | 0.703 (inactive) | 0.401 |
| C#CCCCON=C1C[C@@H](O)[C@@H](O)[C@@H]2[C@@H]3C(=O)N(C[C@@H]4CCCO4)C(=O)[C@@H]3CC[C@@H]12 | 0.195 | 0.0109 (inactive) | -0.164 (inactive) | 0.0687 (inactive) | 0.305 (inactive) | 0.269 | -0.142 | 0.308 | 0.28 | 0.305 | 0.225 (inactive) | 0.145 | -0.262 (inactive) | 0.284 (inactive) | -1.08 (inactive) | 0.354 (inactive) | -0.53 | -3.03 (inactive) | 0.424 (inactive) | -0.0863 |
| COC(=O)[C@H](C)NC(=O)CCC1CC(OC(=O)NCCc2ccc(F)cc2)CC2(CCCC(COC(=O)NCC3CCCCC3)O2)O1 (stereo not given in full) | 0.374 | -2.59 (inactive) | 0.0852 (inactive) | 0.819 (inactive) | 0.676 (inactive) | 0.915 | -0.0963 | -0.0051 | 0.348 | 0.886 | -0.56 (inactive) | -0.0464 | 0.731 (inactive) | -0.391 (inactive) | 0.701 (inactive) | -0.957 (inactive) | 1.77 | -0.763 (inactive) | -1.47 (inactive) | -1.68 |
| C[C@H]1CC[C@@H](C(=O)O)N[C@@H]1c1cccc(N2CCCC2=O)c1 | 0.0767 | 0.0659 (inactive) | -0.43 (inactive) | -0.437 (inactive) | -1.1 (inactive) | -0.0712 | -0.134 | 0.203 | 0.286 | 0.189 | 1.04 (inactive) | -0.103 | 0.162 (inactive) | 0.677 (inactive) | 0.121 (inactive) | 0.125 (inactive) | 0.42 | -0.207 (inactive) | 0.00437 (inactive) | 0.682 |
| O=C1C2=CC[C@H]3C(=O)N(C[C@@H]4CCCO4)C(=O)[C@H]3[C@H]2[C@H](O)[C@@H]2O[C@H]12 | 0.487 | -4.97 (inactive) | 0.846 (inactive) | 0.0664 (inactive) | 21.2 (active) | 0.19 | -0.12 | 0.863 | 0.511 | -0.331 | 0.194 (inactive) | -0.0969 | -0.303 (inactive) | 0.59 (inactive) | -0.2 (inactive) | 0.108 (inactive) | 0.177 | -1.35 (inactive) | -0.219 (inactive) | 0.271 |
| COC(=O)C(C(=O)OC)C1CCCC(=O)C1 (stereo not given) | -0.155 | -0.509 (inactive) | -0.619 (inactive) | -0.886 (inactive) | -0.0388 (inactive) | 0.402 | -0.274 | 0.622 | 1.42 | 0.769 | -1.06 (inactive) | -0.284 | 0.69 (inactive) | -0.176 (inactive) | 0.426 (inactive) | -0.29 (inactive) | 0.649 | -1.18 (inactive) | -1.61 (inactive) | 0.921 |
| CO[C@@H](C(C)C)[C@@H](C)C1OC(=O)CC1O (stereo not given in full) | -0.124 | 0.265 (inactive) | 0.446 (inactive) | -0.0673 (inactive) | -0.0208 (inactive) | -0.468 | -0.158 | -0.118 | -0.0794 | -0.595 | 0.486 (inactive) | -0.278 | -0.315 (inactive) | 0.0974 (inactive) | -0.566 (inactive) | -0.121 (inactive) | -0.289 | 1.29 (inactive) | 0.129 (inactive) | 0.368 |
| CC1(C)O[C@H]2OC([C@H](O)CON3C(=O)c4ccccc4C3=O)[C@H](O)[C@H]2O1 (stereo not given in full) | -0.0105 | 0.929 (inactive) | 0.425 (inactive) | 0.831 (inactive) | 0.266 (inactive) | -0.467 | 0.0319 | 0.0012 | 0.129 | 0.0991 | 0.336 (inactive) | -0.352 | -0.36 (inactive) | -0.215 (inactive) | -0.356 (inactive) | -0.266 (inactive) | -0.339 | 0.821 (inactive) | 0.146 (inactive) | 0.145 |
